Data as given in PubChem BioAssay (EPA / NIEHS).
The source made the active and inactive calls. Rule for the calls: active = hit-call score of the fitted dose curve at least 0.9, where 1 is the maximum; inactive = score below 0.9.

Key:
[1] = read-out: Tissue plasminogen activator (tPA), PLAT (gene 5327); experiment: BSK_BE3C_tPA: BioMAP Diversity Plus: BE3C Assay for Tissue plasminogen activator (tPA) Biomarker Activity (AID 2283041); conditions: primary human bronchial epithelial cells; actives raise or lower the signal
Outline: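 ELISA read-out of tPA on human primary bronchial epithelial cells, 24 h post-dosing; bidirectional fit vs DMSO negative control/baseline.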

[2] = read-out: Interleukin-8 (IL8), CXCL8 (gene 3576); experiment: BSK_CASM3C_IL8: BioMAP Diversity Plus: CASM3C Assay for Interleukin-8 (IL8) Biomarker Activity (AID 2283042); conditions: primary human coronary artery smooth muscle cells; actives raise or lower the signal;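 note: IL-8 protein level quantified by ELISA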
[3] = read-out: Human Leukocyte Antigen - DR isotype (HLADR), HLA-DRA (gene 3122); experiment: BSK_CASM3C_HLADR: BioMAP Diversity Plus: CASM3C Assay for Human Leukocyte Antigen - DR isotype (HLADR) Biomarker Activity (AID 2283043); conditions: primary human coronary artery smooth muscle cells; actives raise or lower the signal;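 note: cell-surface HLA-DR protein level quantified by ELISA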
[4] = read-out: Macrophage colony-stimulating factor (MCSF), CSF1 (gene 1435); experiment: BSK_CASM3C_MCSF: BioMAP Diversity Plus: CASM3C Assay for Macrophage colony-stimulating factor (MCSF) Biomarker Activity (AID 2283044); conditions: primary human coronary artery smooth muscle cells; actives raise or lower the signal;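 note: M-CSF protein amount quantified by ELISA after 24 h exposure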
[5] = read-out: Low-density lipoprotein receptor (LDLR), LDLR (gene 3949); experiment: BSK_CASM3C_LDLR: BioMAP Diversity Plus: CASM3C Assay for Low-density lipoprotein receptor (LDLR) Biomarker Activity (AID 2283045); conditions: primary human coronary artery smooth muscle cells; actives raise or lower the signal;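 note: LDLR protein level on the cell surface quantified by ELISA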
[6] = read-out: Monocyte Chemoattractant Protein-1 (MCP1), CCL2 (gene 6347); experiment: BSK_CASM3C_MCP1: BioMAP Diversity Plus: CASM3C Assay for Monocyte Chemoattractant Protein-1 (MCP1) Biomarker Activity (AID 2283046); conditions: primary human coronary artery smooth muscle cells; actives raise or lower the signal;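 note: MCP-1 level quantified by ELISA 24 h after dosing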
[7] = BSK_CASM3C_Proliferation: Cell Proliferation Assessment in the BioMAP Diversity Plus: CASM3C Assay (AID 2283047); conditions: primary human coronary artery smooth muscle cells;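 note: sulforhodamine B total protein stain as relative cell number at 560 nm; sub-confluent cells exposed 48 h before staining; fitted both ways against DMSO so gain or loss of cell number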
[8] = read-out: Monokine induced gamma interferon (MIG), CXCL9 (gene 4283); experiment: BSK_CASM3C_MIG: BioMAP Diversity Plus: CASM3C Assay for Monokine induced gamma interferon (MIG) Biomarker Activity (AID 2283048); conditions: primary human coronary artery smooth muscle cells; actives raise or lower the signal;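 note: MIG protein level measured by ELISA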
[9] = read-out: serum amyloid A (SAA), SAA1 (gene 6288); experiment: BSK_CASM3C_SAA: BioMAP Diversity Plus: CASM3C Assay for serum amyloid A (SAA) Biomarker Activity (AID 2283049); conditions: primary human coronary artery smooth muscle cells; actives raise or lower the signal;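 note: SAA protein level quantified by ELISA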
[10] = BSK_CASM3C_SRB: Viability Assessment in the BioMAP Diversity Plus: CASM3C Assay (AID 2283050); conditions: primary human coronary artery smooth muscle cells;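 note: total protein by SRB staining as cytotoxicity measure in parallel cultures; cells exposed to compound for 24 h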
[11] = read-out: Thrombomodulin, THBD (gene 7056); experiment: BSK_CASM3C_Thrombomodulin: BioMAP Diversity Plus: CASM3C Assay for Thrombomodulin Biomarker Activity (AID 2283051); conditions: primary human coronary artery smooth muscle cells; actives raise or lower the signal;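 note: thrombomodulin protein level measured by ELISA 24 h after dosing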
[12] = read-out: Tissue Factor, F3 (gene 2152); experiment: BSK_CASM3C_TissueFactor: BioMAP Diversity Plus: CASM3C Assay for Tissue Factor Biomarker Activity (AID 2283052); conditions: primary human coronary artery smooth muscle cells; actives raise or lower the signal;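 note: cell surface tissue factor protein level read by ELISA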
[13] = read-out: Interferon-gamma inducible Protein 10 (IP10), CXCL10 (gene 3627); experiment: BSK_hDFCGF_IP10: BioMAP Diversity Plus: hDFCGF Assay for Interferon-gamma inducible Protein 10 (IP10) Biomarker Activity (AID 2283053); conditions: primary human foreskin fibroblasts; actives raise or lower the signal
Outline: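 ELISA read-out of IP-10 (CXCL10) from primary human skin fibroblasts, 24 h after compound addition. Gain or loss of signal versus DMSO baseline, bidirectional curve fitting.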

[14] = read-out: Urokinase-type plasminogen activator receptor (uPAR), PLAUR (gene 5329); experiment: BSK_CASM3C_uPAR: BioMAP Diversity Plus: CASM3C Assay for Urokinase-type plasminogen activator receptor (uPAR) Biomarker Activity (AID 2283054); conditions: primary human coronary artery smooth muscle cells; actives raise or lower the signal;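 note: cell-surface uPAR protein level quantified by ELISA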
[15] = read-out: Vascular cell adhesion molecule 1 (VCAM1), VCAM1 (gene 7412); experiment: BSK_CASM3C_VCAM1: BioMAP Diversity Plus: CASM3C Assay for Vascular cell adhesion molecule 1 (VCAM1) Biomarker Activity (AID 2283055); conditions: primary human coronary artery smooth muscle cells; actives raise or lower the signal;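 note: VCAM-1 protein level quantified by ELISA on the cells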
[16] = read-out: Collagen III, COL3A1 (gene 1281); experiment: BSK_hDFCGF_CollagenIII: BioMAP Diversity Plus: hDFCGF Assay for Collagen III Biomarker Activity (AID 2283056); conditions: primary human foreskin fibroblasts; actives raise or lower the signal
Outline: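 Response relative to DMSO, fitted in both directions, reflects ELISA-measured collagen III in human primary skin fibroblasts 24 h after compound addition.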

[17] = read-out: Epidermal growth factor receptor (EGFR), EGFR (gene 1956); experiment: BSK_hDFCGF_EGFR: BioMAP Diversity Plus: hDFCGF Assay for Epidermal growth factor receptor (EGFR) Biomarker Activity (AID 2283057); conditions: primary human foreskin fibroblasts; actives raise or lower the signal
Outline: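 ELISA readout of EGFR on human dermal fibroblasts (primary foreskin cells), 24 h post-dosing; bidirectional curve fit vs DMSO baseline, gain or loss of signal scored.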

[18] = read-out: Interleukin-8 (IL8), CXCL8 (gene 3576); experiment: BSK_hDFCGF_IL8: BioMAP Diversity Plus: hDFCGF Assay for Interleukin-8 (IL8) Biomarker Activity (AID 2283058); conditions: primary human foreskin fibroblasts; actives raise or lower the signal
Outline: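 Fibroblast monolayers (human foreskin, hDFCGF) received test chemical for 24 h before ELISA detection of IL-8; either increases or decreases relative to DMSO count as activity.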

[19] = BSK_hDFCGF_Proliferation: Cell Proliferation Assessment in the BioMAP Diversity Plus: hDFCGF Assay (AID 2283059); conditions: primary human foreskin fibroblasts;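 note: curves fitted for both rise and fall of signal versus DMSO baseline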
Outline: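 Sub-confluent human foreskin fibroblast cultures receive test chemical […]. Relative cell number is quantified by sulforhodamine B staining (0.1%, after 10% TCA fixation) at 560 nm, with bidirectional fitting referenced to DMSO.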

[20] = read-out: Macrophage colony-stimulating factor (MCSF), CSF1 (gene 1435); experiment: BSK_hDFCGF_MCSF: BioMAP Diversity Plus: hDFCGF Assay for Macrophage colony-stimulating factor (MCSF) Biomarker Activity (AID 2283060); conditions: primary human foreskin fibroblasts; actives raise or lower the signal
Outline: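 fibroblasts (human foreskin, primary), 24 h post-dose; M-CSF by ELISA; bidirectional fit, DMSO = baseline.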

Measured: AC50

CCCCCCCCOC(=O)c1cc(O)c(O)c(O)c1
active: [1] 24.9 µM | [2] 31.7 µM | [3] 31.9 µM | [4] 20 µM | [5] 29.2 µM | [6] 27.8 µM | [7] 16.1 µM | [8] 31 µM | [9] 20 µM | [10] 31.3 µM | [11] 0.282 µM | [13] 12.7 µM | [14] 34.2 µM | [15] 28.2 µM | [16] 14 µM | [18] 33.2 µM | [19] 4.32 µM | [20] 27.8 µM
inactive: [12] | [17]

NC(=O)c1nc(-c2cccc(-c3cc(F)ccc3OCC(F)(F)C(F)(F)F)c2)n[nH]1
active: [1] 27.5 µM | [3] 28.7 µM | [7] 31.4 µM | [13] 35 µM | [14] 32 µM | [16] 17.7 µM | [18] 39.3 µM | [19] 31.1 µM | [20] 44 µM
inactive: all other assays above

CCN(Cc1cccc(S(=O)(=O)O)c1)c1ccc(C(=C2C=CC(=[N+](CC)Cc3cccc(S(=O)(=O)O)c3)C=C2)c2ccccc2S(=O)(=O)[O-])cc1
active: [13] 18.8 µM
inactive: all other assays above

Cc1c2ccccc2c(C)c2c1ccc1ccccc12
active: [3] 20 µM | [7] 12.6 µM | [10] 20 µM | [11] 20 µM | [13] 6.29 µM | [16] 1.73 µM | [17] 5.45 µM | [19] 7.26 µM | [20] 5.48 µM
inactive: all other assays above

C[C@]12CC[C@@H]3c4ccc(O)cc4CC[C@H]3[C@@H]1CCC2=O
active: [19] 17.6 µM
inactive: all other assays above

Cc1ccc(C(C)C)cc1
inactive: all assays above

CN1C(=O)CC[C@H]1c1cccnc1
inactive: all assays above

O=C=NCCCCCCN=C=O
inactive: all assays above
